# Measured values from ChEMBL document CHEMBL3988442, “University of Dundee, Small-Polar-MMV Screening Library” (2021).
# The whole screen tested about 38,000 compounds, of which about 1,200 (3.2%) showed an effect of 50% or more. The median lay at about -58%. What follows is part of a selection rich in strong results, with near analogues and random picks from the rest.
# System: Plasmodium falciparum
# Assay: Calibr Malaria Delayed Death Assay SOP
# Type: functional, organism-based
# Set-up: scale not given: in the data most compounds retested in dose-response had high values
# Conditions: concentration 4.99e-06 (unit not given; other assays of the set use mol/L)
row,SMILES,Percent Effect
1,CC1CN(c2ncccc2C(=O)Nc2cccc3c2CCCC3)CCN1 (configuration not stated),10.16%
2,O=C(NCC1CC1)c1cc2c(s1)CCN2c1ncccn1,-131.9%
3,O=C(C1CCOCC1)N1C[C@H](OCc2cccnc2)[C@H]2COC[C@H]21,-121.2%
4,CCc1ccc(OCCn2cccn2)cc1,-75.63%
5,Cc1cc(C)n2c(CCCNS(=O)(=O)c3cccs3)nnc2n1,-65.33%
6,Cc1cccc(CN2CCC3(CCCN(Cc4cnn(C)c4)C3)C2)n1.O=C(O)C(F)(F)F.O=C(O)C(F)(F)F (configuration not stated),-27.4%
7,Cc1nn(C)c(N2CCOCC2)c1CNC(C)c1ccccn1 (configuration not stated),-39.11%
8,CCc1ccc2nc(C)cc(C(=O)NC[C@@H]3CCNC[C@H]3O)c2c1,-50.87%
9,CN1CC[C@H](N(Cc2ccccc2)C2COC2)C[C@H](O)C1,43.99%
10,CC(C(=O)NCc1ccco1)N1CCN(Cc2nccn2C)CC1 (configuration not stated),-39.34%
11,CSc1ccc(-c2nc(CN3CCNCC3C)c(C)o2)cc1 (configuration not stated),34.18%
12,c1ccc(CN2CCCC2)c(CNc2cncc3nnnn23)c1,60.42%
13,CC1=C(c2ccc(C)cc2)S(=O)(=O)N=C1N1CCc2ccccc21,-28.82%
14,Cc1ccc(C2CN(CCS(C)(=O)=O)CCO2)c(C)c1 (configuration not stated),-57.06%
15,O=C(NCCc1cnccn1)c1cccc(S(=O)(=O)NC2CCOC2)c1 (configuration not stated),-80.94%
16,COc1cc2c(cc1CNC(=O)C(C)n1ccnc1C(C)C)CCC2 (configuration not stated),59.1%
17,Cc1cc(NCCO)nc(-c2ccccc2O)n1,-228.5%
18,CC(C)(C)CC(=O)Nc1cnn(-c2ccccc2S(C)(=O)=O)c1,-5.765%
19,Cc1cc(NC(=O)N2CCCC2CN2CCOCC2)nn1C (configuration not stated),-54.38%
20,Fc1ccc(CN2CCCC3(CCN(Cc4ncc[nH]4)C3)C2)cc1F (configuration not stated),59.25%
21,CS(=O)(=O)N1CCOCC2(CCN(C(=O)c3ccncc3)CC2)C1.O=C(O)C(F)(F)F,-27.09%
22,O=C(N1CCc2ccccc2CC1)C1(O)Cc2ccccc2C1,56.27%
23,COc1cccc([C@@H]2CCN(Cc3cccc(C)n3)C[C@H]2O)c1,-31.33%
24,Cc1c(C)n(CC(O)CN2CCOCC2)c2c(Cl)cccc12.Cl (configuration not stated),-18.53%
25,CNC(=O)[C@@]12CCC3(CCNCC3)[C@@H]1CN(S(C)(=O)=O)C2,-13.04%
26,COC[C@]1(O)CCN(Cc2c[nH]c(CC3CCCC3)n2)CC1(C)C,15.86%

row,SMILES,Percent Effect
1,Cn1ccnc1CN1CCCN(C(=O)c2ccc3cc[nH]c3c2)CC1,-18.34%
2,CCn1ccc(NS(=O)(=O)c2cccc(COC)c2)n1,-78.42%
3,Cc1nc(CN2CC[C@H](OCC3CC3)[C@@H]2Cc2cccnc2)cs1.O=C(O)C(F)(F)F.O=C(O)C(F)(F)F,60.39%
4,O=C(c1ccoc1)N1CC[C@H]2C[C@@H](c3ccncn3)O[C@@H]2C1,-72.56%
5,CN(C)[C@@H]1CCN(c2ncc(F)cn2)[C@H]1Cc1ccccc1.O=C(O)C(F)(F)F.O=C(O)C(F)(F)F,88.46%
6,CNCc1nc(-c2ccc3c(c2)OCO3)c[nH]1.Cl.Cl,-83.48%
7,C[C@@H]1CN(Cc2cc(C3CCCCC3)no2)CC[C@]1(C)O,-5.788%
8,COC(=O)c1cccc(C(=O)NCc2ccc3c(c2)CCCN3C)c1,-12.04%
9,COc1ccc2c(c1)NC(=O)C2OC(=O)Cc1ccccc1C (configuration not stated),10.16%
10,O=C(CCn1cccc1)N1CCc2[nH]nc(COc3ccccc3)c2C1,-21.18%
11,O=C(c1ccsc1)N1CCC2(CC1)CCN(S(=O)(=O)C1CC1)CC2,5.88%
12,Cc1noc(C)c1CS(=O)(=O)CC(=O)N(C)Cc1cccc(F)c1,-32.62%
13,Cc1ccnc(N2CCC(NCCOc3ccccc3)CC2)n1,9.901%
14,Cc1cnn(CCNCC(O)c2ccc(C(F)(F)F)cc2)c1 (configuration not stated),71.82%
15,O=C(Cn1cc(C2CC2)nn1)N(Cc1ccco1)Cc1cccs1,-76.11%
16,Cc1nc2n(n1)CC(NCc1c(Cl)ccc3cccnc13)CC2 (configuration not stated),-131.5%
17,COCc1ncc(CN(CCN(C)C)Cc2ccc(C)s2)cn1,1.94%
18,CCOc1ccc2nc(CN3CCC(CN)C3)ccc2c1 (configuration not stated),85.08%
19,NC(=O)C(NC1CCN(CC2CCCCC2)CC1)c1ccccc1 (configuration not stated),-76.74%
20,O=C(Nc1cccc(OCc2ccc(F)cc2)c1)C1COCCO1 (configuration not stated),-50.82%
21,Cc1cccc(CNC(CN2CCN(C)CC2)c2ccccc2)c1 (configuration not stated),83.13%
22,CCNC(=O)[C@@H]1C[C@H](N)CN1c1cc(C(F)(F)F)nc(N2CCCC2)n1,54.16%
23,Cc1cc(C)n(CC(C)NCCn2nc(C)c(Cl)c2C)n1 (configuration not stated),-54.04%
24,Cc1cccc(OC(C)C(=O)NCC2(N(C)C)CCCC2)c1 (configuration not stated),80.49%
25,Cc1ncsc1CNC(=O)NCC1(c2ccc3c(c2)OCO3)CC1,-37.92%
26,Cc1nc(N2CCN(C(=O)NCc3cscn3)CC2)sc1C,-173%

row,SMILES,Percent Effect
1,Cc1occc1-c1nnc2n1NC(N)=C(C#N)S2,-74.61%
2,CCC(CNS(C)(=O)=O)Oc1ccccc1C (configuration not stated),-141.4%
3,NC(=O)C1CCN(C(=O)NC2CCN(CC3CCCC3)C2)CC1 (configuration not stated),-59.5%
4,COc1ncccc1NC(=O)NC(C)c1nncn1C (configuration not stated),-34.42%
5,Cc1nccn1-c1cccc(C2CCCN(C3CCCC3)C2)n1 (configuration not stated),-3.48%
6,COCC1CCCN(C(=O)c2ccc(N(C)Cc3cnn(C)c3)nc2)C1 (configuration not stated),-103.7%
7,CS(=O)(=O)CCCNC(=O)Nc1sc2ccccc2c1Cl,-18.18%
8,Cc1noc(C)c1CN1C[C@H]2CNC[C@H]2C1,5.878%
9,CCCc1cc(N2CCC(Cc3cccc(C(N)=O)c3)C2)nc(C)n1 (configuration not stated),-73.24%
10,Cc1nc(CCN)cc(N(C)Cc2nc3ccc(F)cc3[nH]2)n1,-113.9%
11,Cc1cccc(CN2C(=O)C[C@H]3[C@@H]2CCN3Cc2ccccn2)n1.O=C(O)C(F)(F)F.O=C(O)C(F)(F)F.O=C(O)C(F)(F)F,-25.52%
12,CN(C)C(=O)CN1CCC2(CC1)COc1ccccc1S(=O)(=O)N(C)C2.O=C(O)C(F)(F)F,-44.68%
13,COc1cccc(CCC(=O)N2CCCCC2Cn2cccn2)c1 (configuration not stated),-142.5%
14,Cc1[nH]c(=O)[nH]c(=O)c1CN1CCCC(CCc2ccc(F)cc2F)C1 (configuration not stated),49.97%
15,COC(=O)C(O)C1CCN(Cc2cccc(-n3cccn3)c2)CC1 (configuration not stated),-42.85%
16,NC1CCCCN(Cc2cc(-c3ccccc3OC(F)(F)F)no2)C1 (configuration not stated),70.63%
17,CCOCC1CCN(C(=O)Nc2ccc3c(c2)CCCO3)C1 (configuration not stated),-56.87%
18,Cc1ccc(-c2cc(C(=O)NCCCc3csc(N)n3)[nH]n2)o1,18.73%
19,Cc1nc(C2CCCNC2)cc(N(C)CCc2ccccc2)n1 (configuration not stated),52.76%
20,C[C@]1(O)CN(CCO)CC[C@@H]1Oc1cccc(F)c1,63.55%
21,CN(Cc1ccc(N2CCOCC2)cc1)Cc1noc(C(C)(C)C)n1,-81.05%
22,Cc1cc(C)n(C2CN(CC(=O)N(C)Cc3ccc(C)o3)C2)n1,-1.347%
23,CN1CC2(CCN(C(=O)C3CCC3)CC2)COc2ccccc2S1(=O)=O,-31.54%
24,CC(=O)NC1CCCN(C(=O)NCc2cccnc2N(C)C)C1 (configuration not stated),-14.71%
25,CCCS(=O)(=O)N1CCOC2(CCCN(c3ccccn3)C2)C1.O=C(O)C(F)(F)F (configuration not stated),-72.32%
26,O=C(COc1ccccc1NCc1ccc(F)cc1)N1CCOCC1,-94.22%

row,SMILES,Percent Effect
1,Cc1ccc(CN(Cc2ccccn2)C(=O)[C@H]2CC[C@@H](N)C2)s1,-62.59%
2,CC(C1CCN(Cc2ccc(N(C)C)nc2)CC1)N1CCOCC1 (configuration not stated),-9.646%
3,COc1ccc(C(=O)C2CCCN(Cc3cccc(F)c3)C2)c(OC)c1 (configuration not stated),22.79%
4,COC(=O)CC(C1=Cc2ccccc2OC1)c1oc(C)cc(=O)c1O (configuration not stated),-54.1%
5,Cc1cc(C)nc(NC2CCc3nc(C)nn3C2)n1 (configuration not stated),-11.11%
6,COc1cccc([C@H]2CN(C(C)=O)[C@@H]3CCN(Cc4ccsc4)C[C@H]23)c1.Cl,72.65%
7,CCC(O)CN1CCN(C(=O)c2cccc3c2OCC(=O)N3)CC1 (configuration not stated),-136.7%
8,FC(F)(F)Oc1cccc(CNC[C@H]2Cn3ccnc3CO2)c1,-105.1%
9,Cc1nccc(CN2CC[C@H](Oc3cccc(F)c3)[C@@](C)(O)C2)n1,-32.63%
10,CCc1nc(CN(C)C(=O)c2ccc(OCCCOC)nc2)cs1,-70.62%
11,CS(=O)(=O)NC[C@]12COC[C@H]1CN(CC1CCC1)C2.O=C(O)C(F)(F)F,-46.78%
12,CCC(C)N(Cc1ccncc1)Cc1ccc(-n2cccn2)cc1 (configuration not stated),-4.562%
13,O=C(NCc1ccccc1)NCC1CCN(Cc2ccsc2)CC1,-54.93%
14,CN(CC1(CO)CCCC1)C(=O)c1cc(COc2ccccc2F)[nH]n1,-12.3%
15,Cc1cc(CN2C[C@H]3CCC[C@@]3(COCc3csc(C)n3)C2)no1.O=C(O)C(F)(F)F,11.53%
16,O=C(C1CCCN1Cc1nc(-c2ccco2)no1)N1CCSCC1 (configuration not stated),-120.3%
17,Cc1nc(CN2CCC3(CCCN(Cc4ccncc4)C3)C2=O)cs1.O=C(O)C(F)(F)F.O=C(O)C(F)(F)F.O=C(O)C(F)(F)F (configuration not stated),-86.96%
18,COc1ccc(OC)c(-n2nnnc2SCC2CCCN(C)C2)c1 (configuration not stated),41.34%
19,Cc1cc(C)c(CNC(=O)C(C)Oc2ccccc2F)c(=O)[nH]1 (configuration not stated),-101.9%
20,CC(C)NC(=O)[C@H](C)NC(=O)N1CCN(c2ccc(Cl)cc2)CC1,-40.36%
21,O=C(c1scc2c1OCCO2)N1CCOC(CCc2ccccc2)C1 (configuration not stated),88.31%
22,CS(=O)(=O)N1CCC2(CC1)CN(CC1CCOC1)c1ccccc12.O=C(O)C(F)(F)F (configuration not stated),-57.4%
23,CC(C)(C)c1nccc(N2CCN(C3CCS(=O)(=O)C3)CC2)n1 (configuration not stated),-36.45%
24,c1[nH]c(CC2CCCC2)nc1CN1CCCC2(CCOC2)C1 (configuration not stated),81.53%
